The text below walks through data of PubChem BioAssay (NCATS).

SMILES strings stand for the structures. Records with an inconclusive call do not appear. A number with no mark means an inactive call. Active and inactive are the calls of the source. The call rests on the fitted dose curve; in most records, active means well fitted cell-killing curve with a large enough effect; inconclusive means small, poorly fitted or top-dose-only effect; inactive means no such curve, though single readings can be large or run the other way.
Potency means the concentration at half of the fitted maximal effect.

The assay can be described thus: qHTS of pediatric cancer cell lines to identify multiple opportunities for drug repurposing: Primary screen for SK-N-MC cells (AID 1347093). Particulars: SK-N-MC viability, CellTiter-Glo luminescence, 48 h; series mostly up to 46 µM; activity change, negative = cytotoxic: at the top concentration. The text has this: Drug repurposing or repositioning has been offered as a strategy for drug development in oncology programs. This approach has special potential for childhood cancers and other rare or orphan diseases, where the expected return on new drug development has been a disincentive to pharmaceuticals.
In this project we exploit the poly-pharmacology of drugs to discover new indications via phenotypic screening of a panel of 19 well-characterized cell lines derived from solid tumors seen in children and adolescents. The goal is to identify approved drugs with previously unrecognized anticancer properties that has the potential to reveal new mechanisms and biological processes involved in carcinogenesis or drug resistance. We employed a titration-based paradigm (quantitative high-throughput screening or qHTS), where all compounds were tested at multiple concentrations for their effect on cell viability. Concentration-response curves (CRCs) were derived directly from the primary screen, and both potency and efficacy values were used to identify compounds with robust bioactivity profiles. We screened the NIH Chemical Genomics Center (NCGC) Pharmaceutical Collection (NPC) and Mechanism Interrogation Plate (MIPE) small molecule collections of approved and investigational compounds against these cell lines; and measured metabolically active cells after 48 hours of compound treatment as a proxy for cell viability.
Assay Submitter: Nathalia J. Martinez, National Center for Advancing Translational Sciences, National Institutes of Health, Rockville, MD, USA; email: natalia.martinez@nih.gov
[1] Shen, M et al. Quantitative high-throughput phenotypic screening of pediatric cancer cell lines identifies multiple opportunities for drug repurposing. Oncotarget 2017 Dec 19;9(4):4758-4772. PMID 29435139.
The cells were obtained from University of North Carolina (UNC), Pediatric Preclinical Testing Program (PPT), and Coriell Institute (CI).
qHTS cell viability assay:
Cells were assayed in growth media at a density of 500-1,000 cells/well. Five microliters of cells were dispensed into 1,536-well, white, solid-bottom, TC-treated plates (Greiner Bio One) using a multidrop dispenser and incubated at 37 degrees C, 5% CO2, under a humidified atmosphere for 5 hours. Twenty-three nanoliters of compounds and controls (neutral control DMSO or positive control bortezomib at final concentration of 2.3 µM) were subsequently transferred by Kalypsys pintool. For primary screens, the MIPE collection was tested at 11-point dilutions (final concentrations range from 0.78 nM to 46 µM) and the NPC collection at 8-point dilutions (final concentrations range from 0.59nM to 46 µM). Compounds tested in follow-up screens were assayed at 11-point dilutions. Cells were incubated for 48 hours, followed by addition of 3 uL of CellTiter-Glo (Promega). After a 15 min incubation at room temperature, samples were analyzed for luminescence intensity using a ViewLux High-throughput CCD imager equipped with clear filters.
On the technique in general: In qHTS, concentration-response curves come from the screen itself.
Regarding `Clc1ccc2ncc(-c3cccc(NC4CNC4)n3)n2c1`, the Potency was 7430 nM (active).

`Cc1cc(Nc2cc(N3CCN(C)CC3)nc(C=Cc3ccccc3)n2)n[nH]1`: the Potency was 1520 nM (active).

Turning to `CN1CCN(c2ccc3nc(-c4c(N)c5c(F)cccc5[nH]c4=O)[nH]c3c2)CC1`, the Potency is 14800 nM (active).

For the molecule `O=C(Nc1ncc(-c2cc(C(F)F)nn2-c2c(Cl)cccc2Cl)s1)C1CC1`, the Potency was 296 nM (active).

Take `COC(=O)C1=C(C)NC(C)=C(C(=O)OCCN2CCN(C(c3ccccc3)c3ccccc3)CC2)C1c1cccc([N+](=O)[O-])c1` (stereo not given): the Potency was 6680 nM (active).

As to `CNC(=O)c1ccccc1Nc1nc(Nc2ccc(N3CCOCC3)cc2OC)ncc1Cl`, the Potency is 209 nM (active).

In the case of `CN1CCN(Cc2ccc(NC(=O)Nc3ccc(Oc4cc(NC(=O)C5CC5)ncn4)cc3)cc2C(F)(F)F)CC1`, the Potency was 332 nM (active).

On to `O=C(Cc1ccc(-c2ccc(OCCN3CCOCC3)cc2)cn1)NCc1ccccc1`, for which the Potency is 26.4 nM (active).

On to `COc1ccc(-c2cc3c(C)nc(N)nc3n(C3CCC(OCCO)CC3)c2=O)cn1` (stereo not given), for which the Potency is 5.3 nM (active).

In the case of `CC(C)CC(=O)Nc1n[nH]c2c1CN(C(=O)C1CCN(C)CC1)C2(C)C`, the Potency is 52.6 nM (active).

As to `CC[C@@H]1C(=O)N(C)c2cnc(Nc3ccc(C(=O)NC4CCN(C)CC4)cc3OC)nc2N1C1CCCC1`, the Potency was 59 nM (active).

In the case of `CC[C@H]1CN2CCc3cc(OC)c(OC)cc3[C@H]2C[C@@H]1C[C@@H]1NCCc2cc(OC)c(OC)cc21`, the Potency is 296 nM (active).

For `CC(C)c1ccc(Cn2ccc3c4c(N)nc(NC5CC5)nc4ccc32)cc1`, the Potency was 743 nM (active).

Turning to `CCn1nnc2c(N3CCOCC3)nc(-c3ccc(NC(=O)Nc4ccc(C(=O)N5CCN(C)CC5)cc4)cc3)nc21`, the Potency is 5.9 nM (active).

In the case of `C=CC(=O)N1CCC[C@@H](n2nc(-c3ccc(Oc4ccccc4)cc3)c3c(N)ncnc32)C1`, the Potency was 372 nM (active).

Regarding `CC=C1NC(=O)[C@H]2CSSCCC=C[C@H](CC(=O)N[C@H](C(C)C)C(=O)N2)OC(=O)[C@H](C(C)C)NC1=O`, the Potency was 10.5 nM (active).

As to `Nc1ccn([C@@H]2CS[C@H](CO)O2)c(=O)n1`, the “activity change, negative = cytotoxic” value is -45.8% [at 92.7 µM].

Take `COc1cccc2c(NCc3ccccc3)nc(-n3c(N)nc4ccccc43)nc12`: the Potency is 3720 nM (active).

Take `CCOc1cc2ncc(C#N)c(Nc3ccc(F)c(Cl)c3)c2cc1NC(=O)C=CCN(C)C`: the Potency is 46.9 nM (active).

With `COC(=O)Nc1nc2ccc(C(=O)c3ccc(F)cc3)cc2[nH]1`, the Potency was 372 nM (active).

`CCCCOc1c(C(=O)c2c(F)cc(C)cc2F)cnc2n[nH]cc12`: the Potency was 1660 nM (active).

For `COc1cccc(Nc2c(C(N)=O)cnc3c(C)cc(S(=O)(=O)c4cccc(C(=O)N(C)C)c4)cc23)c1`, the Potency is 6450 nM (active).

With `C[C@@H](Oc1cc(-c2cnn(C3CCNCC3)c2)cnc1N)c1c(Cl)ccc(F)c1Cl`, the Potency was 2350 nM (active).

As for `c1ccc2c(CCNc3ccc(Nc4ccncc4)cc3)c[nH]c2c1`, the Potency was 1870 nM (active).

As to `O=C(C=Cc1cccc(S(=O)(=O)Nc2ccccc2)c1)NO`, the Potency is 1210 nM (active).

Regarding `Cn1cc(-c2[nH]c3cc(NC(=O)[C@H](N)C4CCCCC4)cc4c3c2C=NNC4=O)cn1`, the Potency is 296 nM (active).

For `C[C@]1(CO)CN(c2cc(C(=O)Nc3ccc4c(c3)-c3c(c(C(N)=O)nn3-c3ccc(F)cc3)CC4)c(Cl)cn2)C[C@@]1(C)CO`, the Potency is 1480 nM (active).

As for `O=C(NCCCNc1nc(Nc2cccc(NC(=O)N3CCCC3)c2)ncc1I)c1cccs1`, the Potency is 1320 nM (active).

Regarding `C[C@@H]1COC(Nc2ccc3ncnc(Nc4ccc(OCc5nccs5)c(Cl)c4)c3c2)=N1`, the Potency is 2350 nM (active).

Take `Cc1cn(-c2cc(NC(=O)c3ccc(C)c(Nc4nccc(-c5cccnc5)n4)c3)cc(C(F)(F)F)c2)cn1`: the “activity change, negative = cytotoxic” value is 27.7%.

With `C=CC(=O)Nc1cc2c(Nc3ccc(F)c(Cl)c3)ncnc2cc1OCCCN1CCOCC1`, the Potency is 2350 nM (active).

Turning to `Cn1c2ccccc2c2c3c(c4c5ccccc5n(CCC#N)c4c21)CNC3=O`, the Potency is 148 nM (active).

`COCCn1c2c([n+](Cc3cnccn3)c1C)C(=O)c1ccccc1C2=O`: the Potency is 11.8 nM (active).

As to `CC(=O)c1c(C)c2cnc(Nc3ccc(N4CCNCC4)cn3)nc2n(C2CCCC2)c1=O`, the Potency was 20900 nM (active).

In the case of `CCCNC(=O)Nc1ccc(Oc2ncnc3cc(OC)c(OC)cc23)cc1Cl`, the “activity change, negative = cytotoxic” value is 0.802%.

With `O=C(O)C1(Cc2cccc(Nc3nccs3)n2)CCC(Oc2cccc(Cl)c2F)CC1` (stereo not given), the Potency was 1660 nM (active).

Take `Cc1cc(Nc2cc(NC(=O)c3c(Cl)cccc3Cl)ccn2)nc(N)n1`: the Potency is 132 nM (active).

In the case of `CC(C)[C@H](C(=O)Nc1ccc(C(=O)NO)cc1)c1ccccc1`, the Potency is 469 nM (active).

Regarding `O=C(O)c1ccc2c(c1)nc(Nc1cccc(Cl)c1)c1ccncc12`, the Potency is 935 nM (active).

Regarding `O=C1CCC[C@@H]2[C@H]3CCC[N+]4([O-])CCC[C@@H](CN12)[C@@H]34` (stereo not given in full), the “activity change, negative = cytotoxic” value is -14%.
